Laboratory results taken from PubChem BioAssay (NCI).
The panel holds about 79,000 compounds, 15% with a hit somewhere; the sample as a whole holds those more often. A number with no mark means an inactive call. Active and inactive are the calls of the source. Rule as the data show it: active = growth inhibition above about 70%; inactive = the rest.

Columns and labels:
[1] = NCI Yeast Anticancer Drug Screen. Data for the rad50 strain (AID 155);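 also: 0% = growth of vehicle-only cultures of the same strain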; details: S. cerevisiae rad50 strain growth inhibition, active compounds read high; at 50.0 µM unless noted
Outline: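 Genetically altered yeast (DNA repair pathway); compound treatment; growth inhibition vs vehicle ctrl.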

[2] = NCI Yeast Anticancer Drug Screen. Data for the mec2-1 strain (AID 157); details: S. cerevisiae mec2-1 strain, active compounds read high; at 50.0 µM unless noted
Outline: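 Each compound was tested on mec2-1 yeast, a strain altered in DNA damage repair or cell cycle control. Growth inhibition is reported relative to vehicle.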

[3] = NCI Yeast Anticancer Drug Screen. Data for the sgs1 mgt1 strain (AID 161);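 also: 0% = growth of cultures given vehicle only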; details: S. cerevisiae sgs1 mgt1 strain, active compounds read high; at 50.0 µM unless noted
Outline: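 Genetically altered yeast, compound exposure, growth inhibition relative to vehicle.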

[4] = NCI Yeast Anticancer Drug Screen. Data for the cln2 rad14 strain (AID 165);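 also: 0% = growth equal to vehicle treated cultures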; details: S. cerevisiae cln2 rad14 strain, active compounds read high; at 50.0 µM unless noted
Outline: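 Test compounds were added to cln2 rad14 yeast cultures; inhibition of growth was then determined by comparison with vehicle treatment.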

[5] = NCI Yeast Anticancer Drug Screen. Data for the bub3 strain (AID 167); details: S. cerevisiae bub3 mutant strain, active compounds read high; at 50.0 µM unless noted
Outline: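 Yeast carrying a defined mutation is treated with each compound, and growth is compared with that of vehicle-exposed cells to give inhibition.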

[6] = NCI Yeast Anticancer Drug Screen. Data for the mlh1 rad18 strain (AID 175); details: S. cerevisiae mlh1 rad18 strain growth inhibition, active compounds read high; at 50.0 µM unless noted
Outline: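 Inhibition values reflect reduced growth of mutant yeast versus vehicle-treated controls following compound exposure; the mutations affect DNA damage repair.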

| SMILES | growth inhibition [1] [%] | growth inhibition [2] [%] | growth inhibition [3] [%] | growth inhibition [4] | growth inhibition [5] [%] | growth inhibition [6] [%] |
| --- | --- | --- | --- | --- | --- | --- |
| COC1OC(CO)C(O)C1OS(C)(=O)=O (configuration not stated) | -11.7 | -4.25 | -10.3 | -1.2% | -4.45 | -8.3 |
| S=c1nc[nH]c2[nH]cc(Br)c12 | 11.6 | -6.55 | 2.5 | -4.7% | 3.75 | 11.8 |
| O=C(O)COc1ccc([N+](=O)[O-])cc1[N+](=O)[O-] | 20.9 | 14 | 22.4 | 7.95% | 3.95 | 16.6 |
| O=C(Nc1ccc(F)cc1)N1CCOCC1 | 1.65 | -25 | 4.3 | 9.6% | 6.8 | -9.4 |
| Cc1nc2[nH]c(=O)[nH]c(=O)c2s1 | -5.65 | 4.15 | -1.25 | -6.6% | -10.8 | -2.35 |
| CCCCN(CCCC)CCCC(O)c1c2ccccc2nc2ccccc12 (configuration not stated) | -3.55 | -5.95 | 7.6 | -13.9% | 1.4 | 12.6 |
| CN(C)CC(O)(C(=O)c1ccccc1)c1ccccc1 (configuration not stated) | -4.35 | -9.8 | -13.5 | -25.2% | -19.6 | -6.05 |
| CCc1ccc2c(c1)C(=O)c1ccccc1C2=O | 4 | 21.8 | 11.1 | -9.5% | 25.7 | 26.6 |
| C=C1C(=O)OC2CC1C(OC(C)=O)CC1(C)OC1CCC1(C)OC1CCC2(C)O (configuration not stated) | -4.4 | -0.1 | 1.05 | -2.7% | -9.55 | -3.4 |
| CCOC(=O)CN(c1c(C)cc([N+](=O)[O-])c2ccccc12)S(=O)(=O)c1ccccc1 | 50.1 | 13.8 | 33.8 | 6.65% | 16.9 | 12.2 |
| COC1CCC(OS(C)(=O)=O)C(C)O1 (configuration not stated) | 16.8 | -45.9 | 4.6 | -2.15% | -38.7 | 9.85 |
| C=C1C(=O)OCC1C(=O)OCC (configuration not stated) | 9.35 | 7.7 | -0.35 | 3.35% | -24.8 | 14.2 |
| O=C(Cc1ccccc1)NCc1ccco1 | -3.25 | 8.55 | -11.6 | -10.9% | -7.45 | 7.3 |
| O=[N+]([O-])c1ccc(-n2nnc(C3=NCCCN3)c2-c2ccc(Cl)cc2)cc1 | -11.3 | -8.1 | -5.75 | 8.6% | 5.55 | -19.6 |
| CCO[C@@H]1OC(=O)[C@H]2C(c3ccccc3Cl)=NO[C@@H]12 | -33.1 | -30.9 | -13.2 | -6.65% | 14.2 | 0.35 |
| CNc1ccccc1C(=O)NCCCN | -10.3 | -25.6 | 5 | 2.75% | 18.8 | 0.45 |
| O=C(O)c1ccc(/C=N/N=C2c3ccccc3-c3ccccc32)cc1 | 66.6 | 35.5 | 41 | 72.1% (active) | -4.5 | 64.2 |
| CC(C)C(=O)NS(=O)(=O)c1ccccc1 | -14.6 | -3.8 | 0.5 | -7.55% | -14.4 | -27.9 |
| CC(C)CCOB(OCCC(C)C)OCCC(C)C | -25.9 | -40.1 | -6.6 | 2.45% | -26.6 | -23.2 |

| SMILES | growth inhibition [1] [%] | growth inhibition [2] [%] | growth inhibition [3] [%] | growth inhibition [4] | growth inhibition [5] [%] | growth inhibition [6] [%] |
| --- | --- | --- | --- | --- | --- | --- |
| COC(=O)C(CCSc1ccccc1)C(=O)OC | 0.85 | -4.45 | 20.1 | 12.1% | 28.2 | -3.1 |
| NNC(=S)N/N=C/c1ccc([N+](=O)[O-])s1 | 9.2 | -2.4 | 24.1 | -47.4% | -19.8 | 6.35 |
| Fc1c(F)c(-c2c(F)c(F)c(S)c(F)c2F)c(F)c(F)c1S | -1.15 | 3.75 | 21.3 | 3.05% | 0.7 | -21.9 |
| COc1ccc(C)cc1S(=O)(=O)c1ccc(Cl)cc1[N+](=O)[O-] | -2.55 | -11.1 | 2 | -12.7% | 2.25 | -25.1 |
| ClC(=Nc1cccc2ccccc12)N(c1ccccc1)c1ccccc1 | -8.45 | 7.45 | -9.3 | 3.8% | 7.15 | -4.05 |
| CC1(C)CNC[C@]2(C)OCCCO[C@@]3(C)CNCC(C)(C)NC(=O)[C@](C)(CNCC(C)(C)NC3=O)OCCCO[C@](C)(CNCC(C)(C)NC2=O)C(=O)N1 | -33.2 | -22.2 | -32.1 | 0.5% | -17.1 | -46.2 |
| CC1(C)OCC(C2OC3OC(C)(C)OC3C2N)O1 (configuration not stated) | 10.8 | 10.7 | 11.1 | -2.95% | 21.8 | 5.4 |
| Cc1cccc(Nc2nc(C)nc3[nH]cc(-c4ccccc4)c23)c1 | -14.7 | -12.6 | -10.9 | -53.2% | -15.5 | -7.95 |
| Cc1cn(C2CC(O)C(CO)O2)c(=O)nc1N1CCSCC1 (configuration not stated) | 2.5 | -7.05 | -2.6 | -32.8% | -12 | -8.8 |
| O=C(Oc1cccc(OC(=O)c2ccccc2O)c1)c1ccccc1O | -1.05 | -7.95 | 9.8 | -30.8% | 25.9 | -5.35 |
| O=C(OC1c2cccc3cccc(c23)C1O)c1ccccc1 (configuration not stated) | 8.2 | -2.45 | 1.55 | 2.65% | 5.85 | 1.75 |
| C=CCCCCCCC=C | -23.6 | -43 | -4.1 | 2.45% | -34.2 | -19.4 |
| CCOC(=O)c1cc2c(-c3ccccc3)c(-c3ccccc3)c(-c3ccccc3)c(-c3ccccc3)n2n1 | 10.2 | 15.2 | 0.25 | 31.9% | -1.45 | -0.4 |
| Cc1cc(=O)[nH]c(N/N=C/C=C/c2ccccc2)n1 | -35.4 | -25.7 | -17.1 | -15.8% | -15.8 | -25.9 |
| CSc1cccc(NC(=S)NC(=O)c2ccccc2)c1 | -0.25 | -8.15 | -0.65 | -2.4% | 2.55 | -17.4 |
| O=C1N(Cc2ccccc2)CCN1Cc1ccccc1 | -37.1 | -24.6 | -11.7 | 20.2% | 0.6 | -22.9 |
| O=C(NC12CC3CC(CC(C3)C1)C2)C(=O)c1c[nH]c2ccc(Cl)cc12 | -9.15 | -10.6 | -4.1 | 21.8% | 8.5 | -9.15 |
| CC1(C)C=C(C(c2cccc([N+](=O)[O-])c2)N2CCCCC2)C(=O)c2ccccc21 (configuration not stated) | -26.9 | -10.7 | -13.2 | -40.9% | -0.9 | -13.3 |
